Reference: PubChem BioAssay (NCI)
This is part of a sample that, as a whole, favours compounds with a hit. Of some 83,000 tested, about 20% had one in any assay.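 Testing used 96-well plates and a 48-hour single-concentration exposure. Example: -40 means 40% of the starting cells died.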 The source made the active and inactive calls. Rule for the calls: active = growth percent below 10; inactive = the rest.

Tested on: SK-MEL-5 melanoma
Assay: NCI-60 one-dose screen, 48 h (100 = growth as untreated, 0 = no growth, -100 = all killed)
Conditions: 10 µM unless noted

SMILES | growth
O=NN1CCCc2cccc(O)c21 | 19.9% (inactive)
Fc1ccc2c(c1)c(-c1nc(-c3c[nH]c4ncccc34)cs1)cn2CCN1CCOCC1 | 32.2% (inactive)
CC(=O)Nc1nc2c(s1)CC[C@@]1(C)C2=CC[C@H]2[C@@H]3CC[C@H](O)[C@@]3(C)CC[C@@H]21 | 53.7% (inactive)
CN(C)CC(C(=O)Cc1ccccc1)c1ccccc1 (configuration not stated) | 97.2% (inactive)
CCOC(=O)[C@@H](C)C[C@H](Cc1ccccc1)NC(=O)c1csc([C@@H](C[C@H](C(C)C)N(C)C(=O)[C@H](CCC(C)C)NC(=O)[C@H]2CCCCN2C)OC(C)=O)n1 | -25.5% (active)
CCCCCCCCCCCCCCCCCC1OC[C@H](COC(=O)O[C@@H](C(=O)O[C@H]2C[C@@]3(O)[C@@H](OC(=O)c4ccccc4)[C@@H]4[C@]5(OC(C)=O)CO[C@@H]5C[C@H](O)[C@@]4(C)C(=O)[C@H](OC(C)=O)C(=C2C)C3(C)C)[C@@H](NC(=O)c2ccccc2)c2ccccc2)O1 (some centres not stated) | 75.6% (inactive)
c1cnc2[nH]cc(-c3csc(-c4cn(CCCCN5CCCCC5)c5ccccc45)n3)c2c1 | 70.4% (inactive)
C=C1C[C@](OC)([C@H](O)C(=O)N[C@@H](OC)[C@@H]2C[C@@H](O)C(C)(C)[C@@H](C[C@@H](COC)OC)O2)O[C@H](C)[C@@H]1C | -100% (active)
O=C(Nc1ccc(O)cc1)C(Cl)(Cl)Cl | 100% (inactive)
Cc1c(NS(=O)(=O)c2ccccc2)ccc([N+](=O)[O-])c1Cl | 25.8% (inactive)
CCCCN1CCCC[C@@H]1C(=O)N[C@H](C(=O)N(C)[C@H](C[C@@H](OC(C)=O)c1nc(C(=O)NC2CCC(C(=O)OC)CC2)cs1)C(C)C)C(C)C (some centres not stated) | 38.4% (inactive)
Cn1cc(-c2csc(-c3cn(CCCCN4CCCCC4)c4ccc(F)cc34)n2)c2cccnc21 | -100% (active)
CC1=C(CN)C2=C(C)C3(CC3)[C@@](C)(O)C(=O)C2=C1 | 98.8% (inactive)
CC(=O)O[C@H]1C(=O)[C@@]2(C)[C@H]([C@H](OC(=O)c3ccccc3)[C@]3(O)C[C@H](OC(=O)[C@H](OC(=O)OC[C@H]4COC(C)(C)O4)[C@@H](NC(=O)c4ccccc4)c4ccccc4)C(C)=C1C3(C)C)[C@]1(OC(C)=O)CO[C@@H]1C[C@@H]2O | 18.2% (inactive)
Cn1cc(-c2csc(-c3cn(CCN4CCOCC4)c4ccc(F)cc34)n2)c2cccnc21 | -28.8% (active)
Brc1ccc2c(c1)c(-c1nc(-c3c[nH]c4ncccc34)cs1)cn2CCN1CCOCC1 | 51.3% (inactive)
COC(=O)[C@@H](C)C[C@H](Cc1ccccc1)NC(=O)c1csc([C@@H](C[C@H](C(C)C)N(C)C(=O)[C@@H](NC(=O)[C@H]2CCCCN2C)C2CCCCC2)OC(C)=O)n1 | -56.2% (active)
CC(=O)OC1CCC2(C)C(CCC3C2CC(=O)C2(C)C3CC(Sc3ccc(N(CCCl)CCCl)cc3)C2C(C)=O)C1 (configuration not stated) | 93% (inactive)
COc1ccc(S(=O)(=O)N(Cc2ccc3c(c2)C=CC(C)(C)O3)c2ccccc2)cc1OC | 3.42% (active)

SMILES | growth
CC[C@H](C)[C@H](NC(=O)[C@H]1CCCCN1C)C(=O)N(C)[C@H](CC(=O)c1nc(C(=O)N[C@@H](Cc2ccccc2)C[C@H](C)C(=O)O)cs1)C(C)C | 56.1% (inactive)
COC(=O)[C@@H](C)C[C@H](Cc1ccccc1)NC(=O)c1csc([C@@H](C[C@H](C(C)C)N(C)C(=O)[C@@H](NC(=O)C23CC(NC(C)=O)(C2)C3)C2CC2)OC(C)=O)n1 | 30.5% (inactive)
O=C1CC2(CC3(Cl)C(Cl)=C(Cl)C2(Cl)C3(Cl)Cl)C(=O)O1 (configuration not stated) | 102% (inactive)
C[n+]1c(/C=C/c2ccc(N(CCCl)CCCl)cc2)sc2ccccc21 | 61.1% (inactive)
CC[C@H](C)[C@H](NC(=O)NC(C)(C)C)C(=O)N(C)[C@H](C[C@@H](OC(C)=O)c1nc(C(=O)N[C@@H](Cc2ccccc2)C[C@H](C)C(=O)OC)cs1)C(C)C | -44.4% (active)
CCCCCCCC[N+](C)(CCCCCCCC)CCCCCCCC | -100% (active)
CC(=O)O[C@H]1C(=O)[C@@]2(C)[C@H]([C@H](OC(=O)c3ccccc3)[C@]3(O)C[C@H](OC(=O)[C@H](OC(=O)OC[C@@H]4COC(C)(C)O4)[C@@H](NC(=O)c4ccccc4)c4ccccc4)C(C)=C1C3(C)C)[C@]1(OC(C)=O)CO[C@@H]1C[C@@H]2O | 22% (inactive)
CC(=O)O[C@H]1C(=O)[C@@]2(C)[C@H]([C@H](OC(=O)c3ccccc3)[C@]3(O)C[C@H](OC(=O)[C@H](OC(=O)OCC4COC(C)(C)O4)[C@@H](NC(=O)c4ccccc4)c4ccccc4)C(C)=C1C3(C)C)[C@]1(OC(C)=O)CO[C@@H]1C[C@@H]2O (some centres not stated) | 44.1% (inactive)
CC[C@H](C)[C@H](NC(=O)C12CC(NC(C)=O)(C1)C2)C(=O)N(C)[C@H](C[C@@H](OC(C)=O)c1nc(C(=O)N[C@@H](Cc2ccccc2)C[C@H](C)C(=O)OC)cs1)C(C)C | -6.58% (active)
CCn1cnc2c(Nc3cccc(Cl)c3)nc(N[C@@H]3CCCC[C@@H]3N)nc21 | -26.5% (active)
O=C(O)C1C(C(=O)O)C2(Cl)C(Cl)=C(Cl)C1(Cl)C2(Cl)Cl.[Hg] (configuration not stated) | 85.3% (inactive)
CC[C@H](C)[C@H](NC(=O)[C@H]1CCCCN1C)C(=O)N(C)[C@H](C[C@@H](OC(C)=O)c1nc(C(=O)N[C@@H](Cc2ccccc2)C[C@H](C)C(=O)OC)cs1)C(C)C | -69.5% (active)
CN1C(=O)C(=Cc2cn(CCCCCCn3c4ccccc4c(=O)c4ccccc43)c3ccccc23)C(=O)N(C)C1=O | 94.3% (inactive)
CC(C)(C)C(=O)OCOP(=O)(OCOC(=O)C(C)(C)C)C1CCCN(O)C1=O (configuration not stated) | -13.5% (active)
COC(=O)[C@@H](C)C[C@H](Cc1ccc2ccccc2c1)NC(=O)c1csc([C@@H](C[C@H](C(C)C)N(C)C(=O)[C@@H](NC(=O)[C@H]2CCCCN2C)C(C)C)OC(C)=O)n1 | -21% (active)
C=C1C(=O)O[C@H]2[C@H]1CC/C(COC(=O)C(=O)c1cn(Cc3ccccc3)c3ccccc13)=C\CC[C@@]1(C)O[C@@H]21 | -96.6% (active)
CN(CCCCN(C)CCOS(C)(=O)=O)CCOS(C)(=O)=O | 84.4% (inactive)
NC(=O)CNc1ccc([As]=[As]c2ccc(NCC(N)=O)cc2)cc1 (configuration not stated) | 23.7% (inactive)
